Measured values taken from ChEMBL document CHEMBL3988442, “University of Dundee, Small-Polar-MMV Screening Library” (2021).
Among all 48,000 compounds or so, about 13,000 (27%) showed an effect of 50% or more. Some of the results follow.

system: Wolbachia pipientis; assay: Anti-Wolbachia Cell-Based Screen; type: functional; set-up: scale not given: in the data most compounds retested in dose-response had high values; conditions: 5 µM

SMILES	Percent Effect [%]
OC(CN1CCOCC1)c1ccc(OC(F)(F)F)cc1 (centres undefined)	-7.461
Cc1nc(C)c(-c2ccn(CC(=O)Nc3cnn(C)n3)n2)s1	-4.351
Cc1nc(C)c2c(n1)CCN(Cc1nccn1C)CC2.O=C(O)C(F)(F)F	102.7
O=S(=O)(N1CCCCCC1)N1CCN(Cc2ccc(F)cc2Br)CC1	6.465
CCC(CO)N(Cc1ccccn1)Cc1c[nH]nc1-c1ccc(F)cc1 (centres undefined)	-3.197
CC(=O)N[C@@H]1Cc2ccccc2[C@H]1Nc1cc(C2CC2)ncn1	-3.919
CCc1nnc(SC2CCN(c3ccccc3F)C2=O)n1C (centres undefined)	-9.884
Cc1cn(CC(=O)N(C)Cc2cccc3ncccc23)c(=O)[nH]c1=O	-19.07
COc1ccc(CN2CCCCCC2c2cccs2)c(OC)c1 (centres undefined)	95.82
Cc1nc(NC(=O)NC2CC(=O)N(C)C2)nn1C(C)C (centres undefined)	-15.27
CC(=O)N1CCN(Cc2ccc(C(F)(F)F)c(F)c2)CC(O)C1 (centres undefined)	-15.55
Cc1ccccc1C(C(=O)N(C)CCc1cnn(C)c1)N(C)C (centres undefined)	-25.6
CCCc1nnc(N(C)CC2CCN(CC(C)C)C2)o1 (centres undefined)	22.96
CNC(=O)CS(=O)(=O)C1CCN(S(=O)(=O)c2cccc(C(C)=O)c2)CC1	-4.98
c1cc2n(n1)CC(CNCc1ccc(OC3CCCC3)nc1)CN2 (centres undefined)	90.58
COCC(=O)NC[C@@]1(COc2cnccn2)C[C@@H](O)[C@@H](O)C1.Cl	-5.232
CCCc1cc(C(=O)NCCN2C(=O)c3ccccc3C2=O)[nH]n1	-4.22
c1cc(-c2cncc(C3CCNCC3)n2)n[nH]1	120.5
COc1cc(C)sc1C(=O)N1CCC(Nc2cccnc2)CC1	-10.68
OCC1CCCN1c1cc(N2CCc3ccccc3C2)ncn1 (centres undefined)	-8.701
c1ccc(-c2noc(CCCN3CCCC3Cn3cncn3)n2)cc1 (centres undefined)	100.9
CC(C)c1nsc(N2CCn3c(nnc3-c3ccccc3)C2)n1	-7.754
Cc1cc(N)nc(SC2CCN(c3ccccc3F)C2=O)n1 (centres undefined)	10.35
Cc1cnn(CCNCc2csc(-c3ccc(F)cc3)n2)c1	0.7899

SMILES	Percent Effect [%]
CN(C)C[C@H]1OC[C@@H]2CCN(S(=O)(=O)c3ccccc3)C[C@@H]21.O=C(O)C(F)(F)F	-5.753
CCN1CC2(CCOCC2)c2cc(NS(=O)(=O)CC)ccc21.O=C(O)C(F)(F)F	93.24
Cc1cc(Cc2ccccc2F)cc(C2CCCNC2)n1 (centres undefined)	100.5
CSc1sc(NC(=O)Cc2c(C)nc(C)[nH]c2=O)nc1C	-3.918
COc1ccc(C[C@@H]2CC[C@H](CN(C)C3CCN(C)CC3)O2)cc1	15.35
CCc1noc(C)c1C(=O)N(C)Cc1ncc(C)c(OC)c1C	-4.169
CCOCCC(=O)NCC1CCCO1 (centres undefined)	5.918
CC(C)(C)NC(=O)COc1ccc(Oc2ccccn2)cc1	-9.446
CC(C)[C@H](NC(=O)NC1CCS(=O)(=O)C1)C(=O)Nc1cccnc1 (some centres undefined)	9.774
O=C(c1cc(Br)ccc1Cl)N1CCN(Cc2ccco2)CC1	8.904
COc1cccc2c1OCC(CNC(=O)Cc1c(C)nc(N)nc1C)C2 (centres undefined)	-7.382
Cc1cccc(CNC2CCN(CCc3ccncc3)CC2)c1C	-28.44
CC(C)N(CCO)C(=O)C1CCC(=O)N(CCc2ccc(Cl)cc2)C1 (centres undefined)	-6.406
FC(F)(F)c1csc(N2CCN(Cc3ccccn3)CC2)n1	72.86
Cc1cc(C)nc(N2CC[C@@]3(O)CCN(S(=O)(=O)N(C)C)C[C@H]3C2)n1	-0.4533
CC(C)(C)C(=O)N1CCCC1c1nc(O)cc(-c2ccccn2)n1 (centres undefined)	-2.189
COC(=O)[C@@H](NC(=O)c1coc(COc2cccc(F)c2F)n1)C(C)C	-36.4
CCCNC(=O)c1ccc2c(OC)n(C)nc2c1	-11.42
Cc1cc(C(=O)NCC(=O)NC(c2ncccc2C)C(C)C)c(C)o1 (centres undefined)	-6.286
Cn1nc(Br)c2c(=O)n(CCc3ccccc3)cnc21	-21.91
CCN1N=C(C(=O)N2CCCC(c3nc(C)cs3)C2)CCC1=O (centres undefined)	85.99
CN(C)c1cccc(C(=O)N2CCCSCC2CN2CCCC2)c1 (centres undefined)	112.4
CC(C)N(C)CC(=O)NC1CCc2nccn2C1 (centres undefined)	10.39
Cc1ccc(CN2CCc3c(CN(C)C)n[nH]c3C2)s1.O=C(O)C(F)(F)F.O=C(O)C(F)(F)F	-7.014

SMILES	Percent Effect [%]
CCN1CCCC(CNC(=O)C2(c3cccc(Cl)c3)CC2)C1 (centres undefined)	3.483
CCn1nc2c(cc1=O)CN(CCOc1cccc(C#N)c1)CC2	-9.961
NC(=O)c1cccc(CCNCc2cccs2)c1	0.5417
CCN1CC(COc2ccccc2)Oc2ncccc2S1(=O)=O (centres undefined)	122.7
Cc1cc2cc(CNC3CCN(CC(=O)N(C)C)CC3)oc2cc1C	-4.492
OCC1(O)CCN(Cc2ccc(C3CCCCO3)o2)CC1 (centres undefined)	2.159
Cn1ccnc1CN1CCOC(C)(C(=O)N2CCOCC2)C1 (centres undefined)	108.3
CN(Cc1ccc(C#N)cc1)Cc1noc(C(C)(C)C)n1	1.419
Cc1cn[nH]c1C1CCCCN1C(=O)CCc1c(C)n[nH]c1C (centres undefined)	119.5
Cc1ncc2c(n1)CCCC2NC(=O)c1ccccc1Cn1cncn1 (centres undefined)	-4.956
N#CCSCCCN1CCCC(C(=O)N2CCCCCC2)C1 (centres undefined)	8.122
Cc1ccc2c(c1)C1(CCNCC1)CN2C(=O)C(C)C	-27.38
CNC(=O)c1cc2c(nc1NCC(C)C)CCN(c1ncccn1)CC2.O=C(O)C(F)(F)F	-3.442
Cc1noc([C@H]2C[C@H]3CN(C(=O)C4CCOCC4)CC[C@@H]3O2)n1	-6.774
Cn1c(SCC(N)=O)nnc1-c1csc2c1CCCC2	119.7
Cc1cccc2nc(C(=O)N3CCC(Nc4cccnn4)CC3)cn12	-6.08
O=C(NCCCOC1CCOC1)NC(C1CC1)C1CC1 (centres undefined)	-5.056
Cc1nc(CN2CCCC(N(C)CCc3cccs3)C2)no1 (centres undefined)	6.086
COCCN1CC2(CCN(Cc3ccco3)CC2)c2ccccc21	-16.07
CN(Cc1ccsc1)C(=O)CN1CCCC1Cn1cccn1 (centres undefined)	-10.05
CCCn1cc(C(=O)N(C)Cc2nc(-c3ccccn3)no2)c(C)n1	4.948
Cc1noc(C)c1-c1nc(C2CCCN(C(=O)CCN)C2)ccc1CO (centres undefined)	106.6
Nc1ncnc2c1ncn2[C@H]1CCN(Cc2ccsc2)CC[C@@H]1O	125.5
Cc1cc(C)n(CC2CCCN2CC(=O)N(C)C)n1 (centres undefined)	-0.9617

SMILES	Percent Effect [%]
COc1ccccc1NC(=O)C1(c2ccccc2)CCOCC1	98.14
CCN(Cc1ccccc1)C1CCN(c2cc(C)nn2C)C1=O (centres undefined)	8.776
Cc1nccn1CCC1CCN(C2CCC3(CCNCC3)CC2)CC1	84.73
COc1ccc(C(=O)NCC(C)(O)CCc2ccccc2)cc1 (centres undefined)	-2.442
CSc1ccccc1CCC1CCS(=O)(=O)C1 (centres undefined)	-15.64
CC(C)C(Sc1nnnn1C1CC1)C(=O)NCc1ccccc1 (centres undefined)	90.27
O=C(NCCC(O)c1ccco1)c1ccco1 (centres undefined)	-7.433
CCc1ccc2nc(C)cc(C(=O)N3C[C@H]4CCC[C@@]4(CO)C3)c2c1	-46.54
NCC1Cc2cc(Cl)cc(-c3cncc(C(=O)N4CCCCC4)n3)c2O1 (centres undefined)	0.4481
O=C(c1cccnc1-n1cncn1)N1CCc2ccccc2C1	12.03
CCN1CC[C@]2(CN(C(=O)[C@H]3CCCO3)C[C@H]2c2ccccc2)C1=O	-5.714
CNC(=O)Cc1ccc(-n2ccnc2-c2cccc(C(=O)O)c2)cc1	-25.18
Nc1nc(N)c2c(n1)OC1(CCN(C(=O)CC3CCNCC3)CC1)C2	145.9
CC(C)c1noc(CN2CCN(C(=O)c3ccccc3F)CC2)n1	4.935
CS(=O)(=O)N1CC(c2nc[nH]n2)c2cc(C(=O)NC3CC3)ccc21 (centres undefined)	-11.05
Cl.FC(F)CNc1cnc(C2CCCN2)cn1 (centres undefined)	111.3
CCn1ccnc1CN(C)CC1CCCN1c1cccnn1 (centres undefined)	7.087
CC(C)(C)OC(=O)N1CCCN1C(=O)c1cccc(F)c1F	-1.297
CC(c1nnc(-c2cccs2)o1)N1CCn2c(nnc2C2CC2)C1 (centres undefined)	-4.966
CNc1cc(C)nc(-c2cc(NCCO)nc3[nH]ccc23)n1	88.51
Cc1cnc(CNCc2cnc(-c3ccccc3C)s2)cn1	2.85
Cc1cc(S(C)(=O)=O)c(C)c(S(=O)(=O)NC2CCCC2)c1	3.251
